According to PubChem BioAssay (EPA / NIEHS):
Several values for one entry are separate records, joined by “and”; a condition that tells them apart may be missing. Equal values may be shown once. More than one record can exist for a structure, and the calls need not agree. Activity calls are given as the source filed them. How the source made its calls: active means hit-call score of the fitted dose curve at least 0.9, where 1 is the maximum; inactive means score below 0.9.

experiment: APR_HepG2_p53Act_72hr: Apredica 72-hour HepG2 Assay for p53 Activation (AID 2282923); settings: high-content imaging, actives raise or lower the signal;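 further: average cellular p53 protein immunofluorescence intensity in HepG2 cells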
Protocol: APR_HepG2_72hr is a cell-based, multiplexed-readout assay that uses HepG2, a human liver cell line, with measurements taken at 72 hours after chemical dosing in a 384-well plate.APR_HepG2_p53Act_72hr is one of 10 assay component(s) measured or calculated from the APR_HepG2_72hr assay. It is designed to make measurements of dna content, a form of viability reporter, as detected with fluorescence intensity signals by HCS Fluorescent Imaging technology.Data from the assay component APR_HepG2_p53Act_72hr was analyzed into 1 assay endpoint. This assay endpoint, APR_HepG2_p53Act_72hr, was analyzed with bidirectional fitting relative to DMSO as the negative control and baseline of activity. Using a type of viability reporter, measures of protein for gain or loss-of-signal activity can be used to understand the signaling at the pathway-level as they relate to the gene TP53. Furthermore, this assay endpoint can be referred to as a primary readout, because this assay has produced multiple assay endpoints where this one serves a signaling function. To generalize the intended target to other relatable targets, this assay endpoint is annotated to the dna binding intended target family, where the subfamily is tumor suppressor.
Cells were treated with dimethyl sulfoxide (DMSO) as a solvent control at a final concentration of 0.5% v/v or with compounds in DMSO with a resulting final DMSO concentration of 0.5% v/v. Compound treatment was done at concentrations of 0.39, 0.78, 1.56, 3.12, 6.24, 12.5, 25, 50, 100, and 200 uM in duplicate on each plate. Cells were treated with compounds for 1, 24, or 72 hr. Carbonyl […] m-chloro-phenylhydrazone (CCCP) and taxol were used as positive controls for mitochondrial function and cytoskeletal stability, respectively; DMSO served as the negative control for this experiment. Cells were fixed by the direct addition of 50 uL formaldehyde in Hank's Balanced Salt Solution (HBSS) to a final concentration of 3.7%. After incubation in the fixation medium for 30 min at room temperature (293-298 K), cells were rinsed twice with HBSS and treated with cell permeabilization buffer (16 uL of 0.5% Triton X-100) for 10 min at room temperature (293-298 K) before labeling. For mitochondrial membrane potential and mitochondrial measurements, pre-fixed cells were incubated with 50 uL of MitoTracker Red CMXRos (Invitrogen) at a concentration of 250 nM for 30 min before fixation. In the remaining cases, post-fixed cells were labeled by incubation with a multiplexed mixture of primary antibodies in HBSS for 60 min at room temperature (293-298 K) to detect immunoreactivity of c-Jun (1:500), phospho-histone H3 (1:100), phospho-histone H2A.x (1:200), p53 (1:400), alpha-tubulin (1:200) and Hoechst 33342 (2 ug/mL). Cells were labeled for multiplexed imaging on two separate plates: a) Hoechst 33342, MitoTracker Red, phospho-histone H3, and alpha-tubulin, and b) Hoechst 33342, phospho-histone H2A.x, and c-Jun. A final rinse with HBSS (50 uL) was performed before analysis. The primary and secondary antibodies for the proteins were phospho-histone H3 (rabbit anti-phospho-histone H3 and FITC-donkey anti-rabbit IgG), phospho-histone H2A.x (mouse anti-phospho-histone H2A.x and FITC-donkey anti-mouse IgG), c-Jun (rabbit anti-phospho-c-Jun and Cy3-donkey anti-rabbit IgG), p53 (sheep anti-p53 and Cy5-donkey anti-sheep IgG), alpha-tubulin (mouse anti-alpha-tubulin and Cy5-donkey anti-mouse IgG). These antibodies are available as the CellCiphr HepG2 assay kit (Millipore).Digital images of each well were captured using a Cellomics ArrayScan VTI (Thermo Scientific Cellomics) (0.8 NA objective, 0.63x optical coupler, and XF-93 filter set) at 20x magnification. The images were acquired using the autofocus feature of the ArrayScan instrument, which entails the following steps. First, the camera focuses on channel 1 (Hoechst 33342), where nuclei are identified. Second, a Z offset of 1 um is used for capturing mitochondria (MitoTracker Red). […]

Compound	outcome	AC50
CCNc1nc(Cl)nc(NC(C)C)n1	inactive	–
C=CCC1=C(C)[C@@H](OC(=O)[C@@H]2[C@@H](C=C(C)C)C2(C)C)CC1=O	–	107 µM (active)
CC(C)Oc1cc(-n2nc(C(C)(C)C)oc2=O)c(Cl)cc1Cl	inactive	–
Oc1ccccc1-c1ccccc1	inactive	–
Cc1c(F)c(F)c(COC(=O)C2C(/C=C(\Cl)C(F)(F)F)C2(C)C)c(F)c1F (stereo not given)	inactive	–
CCCCC(CC)COC(=O)c1ccccc1C(=O)OCC(CC)CCCC (stereo not given)	inactive	–
CC(C)(C)c1ccc(CSc2cnn(C(C)(C)C)c(=O)c2Cl)cc1	inactive	–
C=CCC1=C(C)C(OC(=O)C2C(C=C(C)C)C2(C)C)CC1=O (stereo not given)	inactive	117 µM (active)
COc1ccc(C(c2ccc(OC)cc2)C(Cl)(Cl)Cl)cc1	–	76.4 µM (active)
CCCCNC(=O)n1c(NC(=O)OC)nc2ccccc21	inactive	–
CNC(=O)ON=CC(C)(C)SC	inactive	–
Fc1ccc(Oc2ccnc3cc(Cl)cc(Cl)c23)cc1	inactive	–
CCOc1cc(Oc2ccc(C(F)(F)F)cc2Cl)ccc1[N+](=O)[O-]	inactive	–
COP(N)(=O)SC (stereo not given)	inactive	–
CCCC1COC(Cn2cncn2)(c2ccc(Cl)cc2Cl)O1 (stereo not given)	inactive	–
COc1cnc(OC)n2nc(NS(=O)(=O)c3c(OCC(F)F)cccc3C(F)(F)F)nc12	inactive	–
CO/C=C(/C(=O)OC)c1ccccc1Oc1cc(Oc2ccccc2C#N)ncn1	inactive	50.7 µM (active) and 53 µM (active) and 50.6 µM (active)
N#CC(CCc1ccc(Cl)cc1)(Cn1cncn1)c1ccccc1 (stereo not given)	inactive	–
CCc1nn(C)c(C(=O)NCc2ccc(C(C)(C)C)cc2)c1Cl	inactive	–

Compound	outcome	AC50
Cc1cc(Cl)ccc1OCC(=O)O	inactive	–
C#CCOS(=O)OC1CCCCC1Oc1ccc(C(C)(C)C)cc1 (stereo not given)	inactive	–
COc1nc(NC(C)C)nc(NC(C)C)n1	inactive	–
CON(C)C(=O)Nc1ccc(Cl)c(Cl)c1	inactive	–
OC(c1ccc(Cl)cc1)(c1cncnc1)c1ccccc1Cl (stereo not given)	inactive	–
O=C(O)c1nc(Cl)ccc1Cl	inactive	–
CS/C(C)=N/OC(=O)N(C)SN(C)C(=O)O/N=C(\C)SC	inactive	–
COC(=O)C(C)Oc1ccc(Oc2ccc(Cl)cc2Cl)cc1 (stereo not given)	inactive	–
CNC(=S)S	inactive	–
COc1nc(C)nc(NC(=O)NS(=O)(=O)c2ccccc2CCC(F)(F)F)n1	inactive	–
N#Cc1cc(Br)c(O)c(Br)c1	inactive	–
Cc1ccc(-c2c(Cl)nc(C#N)n2S(=O)(=O)N(C)C)cc1	inactive	–
COP(=S)(OC)Oc1nc(Cl)c(Cl)cc1Cl	inactive	–
CN(C)C(=S)SSC(=S)N(C)C	inactive	–
CC(C)C1(C)N=C(c2nc3ccccc3cc2C(=O)O)NC1=O (stereo not given)	inactive	–
CC1=C(C(=O)Nc2ccccc2)SCCO1	inactive	–
O=C(Nc1ccccc1)Nc1ccnc(Cl)c1	inactive	–
COC(=O)c1ccccc1C(=O)OC	inactive	–
C=CC1(C)OC(=O)N(c2cc(Cl)cc(Cl)c2)C1=O (stereo not given)	inactive	–
